Results: PubChem BioAssay AID1159580 (chemical genetic matrix, 2015)
About 2,000 (36%) of roughly 5,500 compounds were called active. Inconclusive results (about 18%) are left out. No stated cut-off is given here; in the data, active means normalized growth mostly below about 0.91 (no sharp cut-off); inconclusive means no clear call, values can overlap the other calls; inactive means mostly above about 0.92. The list shows a part of the results.

Test: chemical genetic growth profiling, strain panel (AID 1159580);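 further: tested at 20 µM; growth read once vehicle control cultures reached saturation at 30 °C; 1 = growth at the plate median or of vehicle wells; lower values mean less growth of the strain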
Details: S. cerevisiae deletion strains, growth OD
[1] = locus YAR019C, strain CDC15, active compounds read low
[2] = locus YBL105C, strain PKC1, active compounds read low
[3] = locus YBR135W, strain CKS1, active compounds read low
[4] = locus YBR136W, strain MEC1, active compounds read low
[5] = locus YBR160W, strain CDC28, active compounds read low
[6] = locus YDL017W, strain CDC7, active compounds read low
[7] = locus YDL028C, strain MPS1, active compounds read low
[8] = locus YDL101C, strain DUN1, active compounds read low
[9] = locus YDL108W, strain KIN28, active compounds read low
[10] = locus YDL132W, strain cdc53, active compounds read low
[11] = locus YDL214C, strain PRR2, active compounds read low
[12] = locus YDR052C, strain DBF4, active compounds read low
[13] = locus YDR054C, strain cdc34, active compounds read low
[14] = locus YDR226W, strain ADK1, active compounds read low
[15] = locus YDR477W, strain SNF1, active compounds read low
[16] = locus YER123W, strain YCK3, active compounds read low
[17] = locus YER133W, strain GLC7, active compounds read low
[18] = locus YFL009W, strain cdc4, active compounds read low
[19] = locus YFL029C, strain CAK1, active compounds read low
[20] = locus YFR003C, strain YPI1, active compounds read low
[21] = locus YFR019W, strain FAB1, active compounds read low
[22] = locus YFR028C, strain CDC14, active compounds read low
[23] = locus YGR040W, strain KSS1, active compounds read low
[24] = locus YGR052W, strain FMP48, active compounds read low
[25] = locus YGR092W, strain DBF2, active compounds read low
[26] = locus YHR030C, strain SLT2, active compounds read low
[27] = locus YHR079C, strain IRE1, active compounds read low
[28] = locus YHR082C, strain KSP1, active compounds read low
[29] = locus YHR205W, strain SCH9, active compounds read low
[30] = locus YIL147C, strain SLN1, active compounds read low
[31] = locus YJL095W, strain BCK1, active compounds read low
[32] = locus YJL128C, strain PBS2, active compounds read low
[33] = locus YJL157C, strain FAR1, active compounds read low
[34] = locus YJR016C, strain ILV3, active compounds read low
[35] = locus YJR066W, strain TOR1 (second series), active compounds read low
[36] = locus YJR066W, strain TOR1, active compounds read low
[37] = locus YKL048C, strain ELM1, active compounds read low
[38] = locus YKL067W, strain YNK1, active compounds read low
[39] = locus YKL101W, strain HSL1, active compounds read low
[40] = locus YKL193C, strain SDS22, active compounds read low
[41] = locus YKL203C, strain TOR2, active compounds read low
[42] = locus YLR113W, strain HOG1, active compounds read low
[43] = locus YLR133W, strain CKI1, active compounds read low
[44] = locus YLR403W, strain SFP1, active compounds read low
[45] = locus YML070W, strain DAK1, active compounds read low
[46] = locus YMR001C, strain CDC5, active compounds read low
[47] = locus YMR205C, strain PFK2 (second series), active compounds read low
[48] = locus YMR277W, strain FCP1, active compounds read low
[49] = locus YNL006W, strain LST8, active compounds read low
[50] = locus YNL020C, strain ARK1, active compounds read low
[51] = locus YNL161W, strain CBK1, active compounds read low
[52] = locus YNL183C, strain NPR1, active compounds read low
[53] = locus YNL207W, strain RIO2, active compounds read low
[54] = locus YNL222W, strain SSU72, active compounds read low
[55] = locus YNL307C, strain MCK1 (second series), active compounds read low
[56] = locus YOL078W, strain AVO1, active compounds read low
[57] = locus YOL136C, strain PFK27, active compounds read low
[58] = locus YOR061W, strain CKA2, active compounds read low
[59] = locus YOR119C, strain RIO1, active compounds read low
[60] = locus YOR231W, strain MKK1, active compounds read low
[61] = locus YOR329C, strain SCD5, active compounds read low
[62] = locus YPL031C, strain PHO85, active compounds read low
[63] = locus YPL153C, strain RAD53, active compounds read low
[64] = locus YPL204W, strain HRR25, active compounds read low
[65] = locus YPL209C, strain IPL1, active compounds read low
[66] = locus YPL256C, strain CLN2, active compounds read low
[67] = locus YPR025C, strain CCL1, active compounds read low
[68] = locus YPR106W, strain ISR1, active compounds read low
[69] = locus YPR111W, strain DBF20, active compounds read low
[70] = strain NNK1, active compounds read low
[71] = strain TSCII, active compounds read low

Measured: normalized growth

Cc1c(C)c(C)c(CSC(N)=Nc2ccc(F)cc2)c(C)c1C
inactive: [1] 0.996 | [2] 0.997 | [3] 0.994 | [4] 0.997 | [5] 0.997 | [6] 0.999 | [7] 0.995 | [8] 1.01 | [9] 0.992 | [10] 1 | [11] 0.944 | [12] 1 | [13] 0.998 | [14] 0.995 | [15] 0.931 | [16] 0.894 | [17] 0.937 | [18] 1.01 | [19] 0.993 | [20] 1 | [21] 0.946 | [22] 1.01 | [23] 0.932 | [24] 0.959 | [25] 0.975 | [26] 0.946 | [27] 0.953 | [28] 1.02 | [29] 0.967 | [30] 0.992 | [31] 0.925 | [32] 0.942 | [33] 0.936 | [34] 0.998 | [35] 0.93 | [36] 1.05 | [37] 0.966 | [38] 0.955 | [39] 0.943 | [40] 0.999 | [41] 0.999 | [43] 0.969 | [44] 0.953 | [45] 0.921 | [46] 0.993 | [47] 0.953 | [48] 1 | [49] 1 | [50] 0.969 | [51] 1 | [52] 1.03 | [53] 0.998 | [54] 1.01 | [55] 0.969 | [56] 0.998 | [57] 0.945 | [58] 0.972 | [59] 1 | [60] 0.97 | [61] 0.996 | [62] 0.929 | [63] 0.942 | [64] 0.95 | [65] 0.999 | [66] 0.902 | [67] 1 | [68] 0.99 | [69] 0.99 | [70] 0.995 | [71] 0.998
active: [42] 0.823

CCSC(N)=Nc1ccc(C(F)(F)F)cc1
inactive: locus YAL040C, strain CLN3, active compounds read low 0.942 | locus YCL061C, strain MRC1 (second series), active compounds read low 0.997 | locus YDR363W, strain ESC2, active compounds read low 0.98 | locus YER002W, strain NOP16, active compounds read low 1.03 | locus YGR229C, strain SMI1, active compounds read low 0.931 | locus YJR075W, strain HOC1, active compounds read low 1.01 | locus YMR263W, strain SAP30, active compounds read low 1 | locus YMR307W, strain GAS1, active compounds read low 1 | locus YNL128W, strain TEP1, active compounds read low 1.01 | locus YNL153C, strain GIM3, active compounds read low 1 | locus YNL175C, strain NOP13, active compounds read low 1.01 | locus YNL197C, strain WHI3, active compounds read low 1.03 | locus YNL224C, strain SQS1, active compounds read low 0.997 | locus YOR083W, strain WHI5 (second series), active compounds read low 0.989 | locus YPL055C, strain LGE1, active compounds read low 0.986

NC(=Nc1ccc(F)cc1)SCc1c(Cl)cccc1Cl
inactive: [1] 0.992 | [2] 0.99 | [3] 0.985 | [4] 0.984 | [5] 0.986 | [6] 0.99 | [7] 0.983 | [8] 0.996 | [9] 0.985 | [10] 0.986 | [11] 0.954 | [12] 0.992 | [13] 0.991 | [14] 0.985 | [15] 0.96 | [16] 0.923 | [17] 0.954 | [18] 0.987 | [19] 0.994 | [20] 0.99 | [21] 0.96 | [22] 0.989 | [23] 0.947 | [24] 0.981 | [25] 0.978 | [26] 0.985 | [27] 0.962 | [28] 1.05 | [29] 0.962 | [30] 0.99 | [31] 0.954 | [32] 0.938 | [33] 0.961 | [34] 0.991 | [35] 0.99 | [36] 1.09 | [37] 0.967 | [38] 0.962 | [39] 0.945 | [40] 0.989 | [41] 1.03 | [42] 0.882 | [43] 0.975 | [44] 0.975 | [45] 0.944 | [46] 0.991 | [47] 0.961 | [48] 0.989 | [49] 0.982 | [50] 0.971 | [51] 0.988 | [52] 1.06 | [53] 0.994 | [54] 0.988 | [55] 0.987 | [56] 0.986 | [57] 0.958 | [58] 0.975 | [59] 1.02 | [60] 0.985 | [61] 0.99 | [62] 0.952 | [63] 0.964 | [64] 0.989 | [65] 0.994 | [66] 0.962 | [67] 0.98 | [68] 0.981 | [69] 0.982 | [70] 0.992 | [71] 1
